# Source: the supplement of paper PMC11417369
# Over roughly 25,000 sequences, “ln(normalized median fluorescence intensity)” has its median near 6.7; the highest 2% begin near 10. This excerpt belongs to a sample that is enriched for the highest values.
# Tested on: PfHDP1 homeodomain (GST-tagged)
# Test: gcPBM binding intensity (ln(normalized median fluorescence intensity)); higher = stronger DNA binding
# Outline: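 For binding intensity, the highest Masliner-normalised natural-log median intensity across replicate spots of either probe orientation was taken. Protein bound to the array was stained with Alexa488 anti-GST antibody and scanned at 488 nm. The protein, GST-tagged P. falciparum DNA-binding domains from E. coli at about 25 μg on average, had been applied for 1 h to an Agilent 4 × 180k array of primer-extended double-stranded 36-bp intergenic genomic probes and negative controls.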
row,Sequence,gcPBM binding intensity (ln)
1,TTGTGCTTGATATCACGGACAAGCTCATATTATATA [XGTACX_site4553],6.03
2,TGGAGGATAGTTCACAGTACCCAGTAACTCTACGGA [XGTACX_site4930],6.22
3,AAACATTAAAATAACTCACACATTTTTCTAGTCTTC [CACACA_site4612],6.19
4,ACATGTTTTATGTGCACACAAAGTTGTTATGAGGTT [CACACA_site4031],10.7
5,TAGAAGTACATATATGCATGTTAATTTTAAAGGAGG [TGCATGCA_site538],6.9
6,TATATACATATATGCACACAAAAAAATATATATTTT [CACACA_site1729],10.1
7,AATTAGACATAATATACACACATATATTATATATAT [CACACA_site2691],6.91
8,TTTTTTTTTTATTAATGTACAAGATATATAATGTTA [XGTACX_site4809],6.16
9,TTTATATTCTTAAGTGTGCACTATATATATATATAT [GTGCAC_site9719],10.5
10,ATTTTTTAAAAAGTAACACACACTCTTATAAATAAC [CACACA_site7668],6.7
11,TGTATATAATCGAGTGCACACACAAAAAAAAAGTGA [CACACA_site8417],10.1
12,TATATTAAAAAAAAATGTACACATATATATATATAT [XGTACX_site4524],9.21
13,TTTAATTTGATAGACACATGCACACGTGCAATACTT [TGCATGCA_site777],10.9
14,ACGGACAATACGGAAACACACAAGTTATTTTATCAT [CACACA_site7310],6.21
15,AAATGTATACACATGGTGCGTAATATATTATATATA [GTGCAC_site9877],7.85
16,AAAATATAAAATAATGCACACATAAACAAAAAATCA [CACACA_site8382],10.5
17,TAATTTTTCCTTTTTGCACACATTAACGTCGACGAA [CACACA_site4025],10.8
18,ATAAAATATAAAAACGCACACAATTATAAGGGTGTA [CACACA_site177],6.96
19,ATACATTTATTGTATTGTACATAATATTATATATTC [XGTACX_site7115],6.55
20,AGGCCTTTTAGTATTTCACACACGTAAATGTGTATA [CACACA_site8284],6.43
21,ATATTTTACAAATGCACACATAATTTTTTTTTTTTT [CACACA_site2763],10.5
22,TATTCTTACAAAAGTAGTACAATCATTCATATTTTT [XGTACX_site631],6.42

row,Sequence,gcPBM binding intensity (ln)
1,AAAAAAGATAATTATGCACACACACCCACCCACCCA [CACACA_site8825],9.38
2,ATATAAATACGGTGTGCACACACATAATATATATAT [CACACA_site2271],11.1
3,ATTAAGACACATTGCACACGTGCACCCATAGAAAAA [CACACA_site408],10.5
4,TATGTGCATATAAACTCACACATTGTATATTACATG [CACACA_site6106],10.9
5,AATATTATTATTATTACACACACAATTATATTTACC [CACACA_site8061],6.61
6,TTATATATATATAATACACACATAATAATATATTTA [CACACA_site3038],6.67
7,TTCTTTGTAGTATATTAACACACAACTGTTTATAAT [CACACA_site9305],6.67
8,TTTAAGAATTAACGGGGTACAATTCTTAAATATATA [XGTACX_site669],6.33
9,AAATTACTAATGTGCACACATACTAACGTTTAAATA [CACACA_site3572],11.3
10,AGAAAAAAAATGTATACACACAAATATAAAGAAGGA [CACACA_site3806],7.09
11,TAATATTATTATTTTACACACTTTTTTCCTTTTATC [CACACA_site2457],6.61
12,AGACCTTTAATTTGTGTGCACATAATTAGTGTACAT [GTGCAC_site9434],10.7
13,ATAATATTATGTGTGAATATATCTTTAAAAAGGATA [GTGCAC_negctrl_site15],6.33
14,ATATAATATTTATATGCACACTTTTCTATATATAAG [CACACA_site6100],8.84
15,AAAAATATATATATATATATATATATATTATTTTTT [TGCATGCA_negctrl_site378],7
16,TATAATATAATATATGCACACAAATATGTATATATG [CACACA_site8664],9.95
17,ATATTATCCCTATTTGCACACAAGAGTAATTTTTTA [CACACA_site3908],10.4
18,TACACCCATAGACACACACACACGCATAAAAAAAAA [CACACA_site8428],6.85
19,TATAATTTAAAATACACACACATATATATAATATAT [CACACA_site2000],6.76
20,AAAAAAAAAAAACACACACACACATACACATACATA [CACACA_site2858],6.83
21,TTTTTCTTAAAAAATTGTACACATATATATATATAT [XGTACX_site542],9.21
22,CAACATTAATATAAAGCACACATATATATAATATAT [CACACA_site8064],6.39
